# Sampled rows, rich in hits. Any-hit rate of the full collection: about 3%.
# Mtb FBA inh: Mtb fructose-bisphosphate aldolase inhibition; P9WQA3; purified M. tuberculosis FBA, fluorescence read-out; inhibition, % at 1 µM; 2.3% of 360,000 active; AID 588726; in the data active = inhibition above about 27%;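 note: 0% = vehicle and 100% = reference inhibitor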
# Target sequence (P9WQA3 whole entry, looked up): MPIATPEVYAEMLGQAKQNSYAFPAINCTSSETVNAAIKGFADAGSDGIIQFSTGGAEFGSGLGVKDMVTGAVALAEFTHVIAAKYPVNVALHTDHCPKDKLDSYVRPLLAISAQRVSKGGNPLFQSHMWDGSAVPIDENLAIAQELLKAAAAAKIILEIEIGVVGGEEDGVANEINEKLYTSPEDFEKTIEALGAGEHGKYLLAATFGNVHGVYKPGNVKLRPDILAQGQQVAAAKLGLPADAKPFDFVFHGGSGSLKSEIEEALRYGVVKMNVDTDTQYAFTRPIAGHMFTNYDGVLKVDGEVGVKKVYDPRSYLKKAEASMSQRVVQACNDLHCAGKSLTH
# GDH-TPI counter: counter-screen for M. tuberculosis FBA inhibitors: GDH-TPI coupled enzymes; GDH-TPI coupled enzyme counterscreen, NADH absorbance; inhibition, % at 4.8 µM; 1.2% of 360,000 active; AID 588335; in the data active = inhibition above about 30%;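 note: 0% = DMSO wells and 100% = wells lacking the enzyme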
# Vc quorum ag: inducers of Vibrio cholerae quorum light production without autoinducers; activation, % at 18.7 µM; 0.16% of 350,000 active; V. cholerae BH1578 lux reporter, luminescence, 6 h; in the data active = activation mostly above about 9.7%, no sharp cut-off
# Mtb BioA inh: BioA (M. tuberculosis) enzyme inhibition; purified M. tuberculosis BioA enzyme, plate reader; inhibition, % at 9.99 µM; 0.096% of 360,000 active; in the data active = inhibition above about 40%
# * = called active by the depositor; i = inactive; nt = no result shown; + = active, no number.
SMILES,Mtb FBA inh,GDH-TPI counter,Vc quorum ag,Mtb BioA inh
O=C(O)c1ccc(N/N=C/c2ccc3c(c2)OCO3)cc1,-5,33*,1,nt
O=C(NCCO)/C(=C\c1ccc(Br)cc1)NC(=O)c1cccs1,0,10,0,nt
COc1cc2ccccc2cc1C(=O)N/N=C/c1cccnc1,7,9,0,72*
C/C=C/c1ccc([C@H]2[C@@H](CNC(=O)c3ccccn3)N(C(=O)CC)[C@H]2CO)cc1,nt,nt,nt,-5
C[C@@H]1CCCCO[C@H](CN(C)S(C)(=O)=O)[C@@H](C)CN([C@@H](C)CO)C(=O)c2cc(NC(=O)c3ccncc3)ccc2O1,nt,nt,nt,-1
O=C(Nc1ncc2c(n1)-c1ccccc1OC2)c1ccc(F)cc1,+,14,i,2
CCN(CC)Cc1c(O)ccc2c(C)c(CC(=O)OC)c(=O)oc12,+,24,0,-3
CC(C)Cn1c(S(=O)(=O)O)nc2ccccc21,2,-10,i,nt
Cc1ccc(-c2sc(-c3ccccc3)nc2CC(=O)Nc2ccccc2F)cc1,-1,1,1,2
COc1ccc(C(=O)N/C(=C\c2ccco2)C(=O)NCCN2CCOCC2)cc1,-3,11,i,-1
O=c1cnnc(N/N=C/c2ccc3c(c2)OCO3)[nH]1,2,44*,0,1
O=C(/C=C/c1ccc(F)cc1)NC(=S)Nc1ccccc1,-6,12,i,0
C[C@@H]1CN([C@@H](C)CO)C(=O)c2cc(NC(=O)Cn3cnnn3)ccc2O[C@@H]1CN(C)Cc1ccncc1,nt,nt,nt,0
C[C@@H]1CN([C@@H](C)CO)C(=O)c2cccc(NC(=O)Nc3ccccc3)c2O[C@H]1CN(C)Cc1ccc2c(c1)OCO2,nt,nt,nt,-4
COc1cc(C(=O)c2nccc3cc(OC)c(OC)cc23)c([N+](=O)[O-])cc1OC,-2,38*,2,nt
C#CCn1c(=NC(=O)c2ccccc2[N+](=O)[O-])sc2cc(S(C)(=O)=O)ccc21,3,11,0,nt
Cc1ccc(S(=O)(=O)NCC[C@@H]2CC[C@@H](NS(=O)(=O)c3ccccc3Cl)[C@@H](CO)O2)cc1,nt,nt,nt,2
COc1cc(/C=N/NC(=O)/C(=C\c2ccc([N+](=O)[O-])cc2)NC(=O)c2ccccc2)cc(OC)c1O,-1,43*,0,0
COc1cccc(NC(=O)c2cc(-c3ccco3)nc3ccccc23)c1,5,6,0,nt
COc1ccc(NC(=O)N(C)C[C@H]2OCCCC[C@@H](C)Oc3ccc(NC(=O)Nc4ccc(F)cc4)cc3C(=O)N([C@H](C)CO)C[C@@H]2C)cc1,nt,nt,nt,0
Oc1[nH]c2ccccc2c1C=Nc1ccccc1,-6,34*,i,-2
N=c1oc2ccccc2cc1C(=O)Nc1ccc(F)cc1,64*,4,i,1
COc1cccc(CNC(=O)C[C@H]2CC[C@H](NC(C)=O)[C@H](CO)O2)c1,nt,nt,nt,-2
Cc1ccccc1-c1cnc(C(O)c2c(C)cccc2C)[nH]1 (centres undefined),0,8,-4,1
O=C(C[C@H]1C[C@H]2c3cc(NC(=O)c4ccc5c(c4)OCO5)ccc3O[C@H]2[C@@H](CO)O1)NC1CCCC1,nt,nt,nt,0
SMILES,Mtb FBA inh,GDH-TPI counter,Vc quorum ag,Mtb BioA inh
CC(=O)Oc1ccc2c3c(c(=O)oc2c1)CCCC3,195*,2,0,-2
Nc1nnnn1/N=C/c1cc(Br)ccc1O,-2,32*,-1,-1
O=[N+]([O-])c1ccc(-c2ccc(/C=N/c3c(-c4ccco4)nc4ccccn34)o2)cc1,6,49*,1,nt
COCCCNC(=S)N(CCCO)Cc1cc2cc3c(cc2[nH]c1=O)OCO3,22,32*,-1,0
O=c1ccc2ccc(O)cc2o1,+,15,0,3
O=C(c1cc(=O)[nH]c2ccccc12)N1CCN(c2ccc([N+](=O)[O-])cc2)CC1,-7,35*,0,-2
CO[C@@H]1CN(C)C(=O)c2ccc(NC(=O)C3CC3)cc2OC[C@@H](C)N(Cc2cc(F)ccc2F)C[C@H]1C,nt,nt,nt,1
CCOc1cc(/C=N/Nc2nnc(C)n2N)ccc1O,-11,8,-1,-2
CC(NC(=O)OC(C)(C)C)C(=O)Oc1cc2oc(=O)cc(-c3ccccc3)c2cc1Cl (centres undefined),43*,20,-5,12

# High-throughput results as filed in PubChem BioAssay.
